Screening results: PubChem BioAssay, National Center for Advancing Translational Sciences (NCATS)
KB-3-1 tox = qHTS assay for MDR1-selective chemotherapeutics: Primary screen using the parental adenocarcinoma cell KB-3-1. 400,000 tested, 1.4% active. KB-3-1 viability, CellTiter-Glo ATP luminescence, 72 h. AID 1347075, 2019. Potency, µM (titrated, usually from 46.1 µM), most hits filed as cytotoxic; also: nearly all actives have a fitted effect of over 60% in size
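Viability of parental KB-3-1 cells, measured by CellTiter-Glo luminescence, followed a 72 h incubation at 37 °C with pinned compounds in phenol-red-free DMEM containing 10% FBS.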
KB-V1 MDR tox = qHTS assay for MDR1-selective chemotherapeutics: Primary screen using the drug-selected MDR subline cells KB-V1; KB-V1 MDR cells viability, CellTiter-Glo, 72 h; Potency, µM (top dose mostly 46.1 µM), most hits filed as cytotoxic; AID 1347076, 2019; 400,000 tested, 3.4% active; also: nearly all actives have a fitted effect of over 60% in size
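Cytotoxicity via CellTiter-Glo luminescence after 72 h compound exposure at 37 degrees C. Cells: drug-selected KB-V1 line, DMEM phenol-red free plus 10% FBS. Compounds tested at multiple concentrations; normalized data fitted to concentration-effect curves.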
HT1080-NT tox = qHTS for induction of synthetic lethality in tumor cells producing 2HG: qHTS for the HT-1080-NT fibrosarcoma cell line; HT-1080-NT fibrosarcoma viability, CellTiter-Glo ATP luminescence, 48 h; 360,000 tested, 1.6% active; Potency, µM (doses to about 46.1 µM), actives largely listed as cytotoxic;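 also: NT is the 2HG producing partner of a matched IDH1 knockdown line; nearly all actives have a fitted effect of over 55% in size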
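Fibrosarcoma NT cells, 750 per well in 5% FBS RPMI, were exposed to compound for 48 hours. Viability: CellTiter-Glo luminescence.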
HT1080 IDH1KD tx = qHTS for induction of synthetic lethality in tumor cells producing 2HG: qHTS for the HT-1080-IDH1KD cell line; Potency, µM (doses to about 46.1 µM), most hits filed as cytotoxic; HT-1080 IDH1 knockdown viability, ATP luminescence, 48 h; 360,000 tested, 2% active
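% activity derives from luminescence (CellTiter-Glo), normalised to DMSO and no-cell wells. HT-1080-IDH1KD cells, 750/well, had 48 h compound exposure at 37 °C.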
MCF10A rereplic = A quantitative high throughput screen for small molecules that induce DNA re-replication in MCF 10a normal breast cells; MCF 10A DNA re-replication, Hoechst nuclear intensity, 48 h; Potency, µM (top dose mostly 46.1 µM), actives largely listed as activators; 350,000 tested, 2.9% active; AID 624296, 2012; also: nearly all actives have a fitted effect of over 50% in size
SW480 rereplic = A quantitative high throughput screen for small molecules that induce DNA re-replication in SW480 colon adenocarcinoma cells | SW480 DNA re-replication, Hoechst DNA content imaging, 48 h | Potency, µM (doses to about 46.1 µM), actives largely listed as activators | 340,000 tested, 1.8% active; also: nearly all actives have a fitted effect of over 55% in size
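Image-based read-out: total Hoechst fluorescence of nuclei (405 nm excitation, 500-530 nm emission), with hits raising the fraction of high-intensity nuclei. SW480 colon cells incubated 48 hr with compounds at 37 C.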
Each line names hits and unclear results; the compound was inactive in the other large screens. Sampled rows, rich in hits. Any-hit rate of the full collection: about 7.9%. Calls follow the shape of the dose curve; as a rule, active = well fitted curve in the direction sought with a large enough effect; inconclusive = small, poorly fitted or top-dose-only effect, or another doubt; inactive = no such curve, though single readings can be large; an effect the other way counts as inactive or inconclusive.

CCSc1nnc(-c2ccc(C)cc2)c2ccccc12	KB-V1 MDR tox inconclusive
CCOC(=O)C1CCN(Cc2nc3ccccc3c(=O)n2-c2ccc(F)cc2)CC1	KB-V1 MDR tox 4.11µM
Cc1ccccc1OCC(=O)NCC(c1cccs1)N1CCOCC1 (stereo not given)	KB-3-1 tox inconclusive, KB-V1 MDR tox 16µM, SW480 rereplic inconclusive
CC(=O)c1c(C)nc2ccccn12	none
COc1ccc2c(c1)CCc1c(C(=O)N3CCOCC3)noc1-2	KB-V1 MDR tox 16µM
CCN(C(=O)c1cc2c(=O)n3ccccc3nc2s1)C1CCCCC1	KB-V1 MDR tox inconclusive, MCF10A rereplic inconclusive, SW480 rereplic inconclusive
O=C(CN(Cc1cccs1)S(=O)(=O)c1ccc(S(=O)(=O)NC2CCCCC2)cc1)Nc1ccccc1	KB-3-1 tox inconclusive, KB-V1 MDR tox 13µM, MCF10A rereplic inconclusive
Cc1ccc2nc(-c3ccc(NC(=O)CSc4nccc(=O)[nH]4)cc3)sc2c1	MCF10A rereplic inconclusive
CCCCn1c(NC(=O)CC)c(C#N)c2nc3ccccc3nc21	none
CCn1c(=N)c(S(=O)(=O)c2ccccc2)cc2c(=O)n3ccccc3nc21	MCF10A rereplic 6.5µM
O/N=C/c1ccccc1OCc1ccc(Cl)cc1	HT1080 IDH1KD tx inconclusive, MCF10A rereplic inconclusive
COc1cccc(Nc2ncnc3c2cnn3-c2cccc(C)c2)c1	KB-V1 MDR tox 21µM, MCF10A rereplic inconclusive
Cc1cc(C)cc(C(=O)OCC(=O)Nc2cccc(S(=O)(=O)NC3=NCCCCC3)c2)c1	KB-3-1 tox inconclusive, KB-V1 MDR tox 16µM, SW480 rereplic inconclusive
Cc1ccc2c(c1)nnn2C1CCN(CC(=O)Nc2ccc3c(c2)OCCO3)CC1	none
O=C(Cn1cnc2c(oc3nc4c(cc32)CCCC4)c1=O)Nc1cccc(Cl)c1	MCF10A rereplic 18µM, SW480 rereplic inconclusive
O=C(COC(=O)c1cc(S(=O)(=O)N2CCCCC2)ccc1N1CCOCC1)c1ccccc1	KB-V1 MDR tox 21µM
COc1cc(C(=O)N(Cc2ccc(C)o2)C2CCS(=O)(=O)C2)cc(OC)c1OC (stereo not given)	none
CC(=O)Nc1cc(-c2ccc(CO)cc2)cn2c(-c3ccc(F)c(Cl)c3)cnc12	HT1080-NT tox 33µM, HT1080 IDH1KD tx inconclusive (no result: MCF10A rereplic, SW480 rereplic)
Cc1cc(C)c2c(=O)[nH]c(SCC(=O)c3ccc(C(C)C)cc3)nc2n1	KB-V1 MDR tox 16.4µM, MCF10A rereplic inconclusive
Cc1nc2ccccc2c2oc(C(=O)NCc3ccc4c(c3)OCO4)cc12	KB-3-1 tox inconclusive
COC(=O)C1CN(C(=O)COc2cc(C)c(Cl)c(C)c2)c2ccccc2O1 (stereo not given)	none
Cn1c(-c2ccc(C#N)cc2)c(C#Cc2ccccc2)c2ccccc21	MCF10A rereplic inconclusive, SW480 rereplic 1.3µM
O=C(CN(c1cccc(C(F)(F)F)c1)S(=O)(=O)c1ccc(Cl)c([N+](=O)[O-])c1)NCc1ccccc1	MCF10A rereplic 3.7µM, SW480 rereplic 13µM
COc1cccc(C2NC(=O)NC(O)(C(F)(F)F)C2C(=O)c2cccnc2)c1OC (stereo not given)	none
O=C1/C(=C\c2ccc(Cl)c(Cl)c2)CN(C(=O)CCN2CCOCC2)C/C1=C/c1ccc(Cl)c(Cl)c1	KB-3-1 tox 3.66µM, KB-V1 MDR tox inconclusive, HT1080-NT tox 5.17µM, HT1080 IDH1KD tx 5.17µM, MCF10A rereplic inconclusive, SW480 rereplic inconclusive
CCN(C[C@H]1N[C@@](C)(C(=O)OC)[C@H]2C(=O)N(Cc3ccccc3)C(=O)[C@@H]12)C(=O)c1ccc(C(C)(C)C)cc1	SW480 rereplic inconclusive
Cc1cc(C)c2[nH]c(O)c(N=NC(=O)c3cc4c(s3)CCCC4)c2c1	none (no result: KB-3-1 tox, KB-V1 MDR tox, HT1080-NT tox, HT1080 IDH1KD tx)
CNC(=O)c1ccc(CN(C)C(=O)/C=C/c2ccc(S(=O)(=O)N3CCCCCC3)cc2)cc1	none (no result: MCF10A rereplic, SW480 rereplic)
Cc1nc2ccccc2c2c1CC(C(C)(Cl)Br)O2 (stereo not given)	KB-3-1 tox inconclusive, KB-V1 MDR tox 4.6µM, HT1080-NT tox inconclusive, HT1080 IDH1KD tx inconclusive
CCOc1ccc2nc(-c3ccccc3)[nH]c2c1	KB-3-1 tox inconclusive, HT1080-NT tox 8.2µM, HT1080 IDH1KD tx 9.2µM, MCF10A rereplic 5.2µM, SW480 rereplic 18µM
Cn1nccc1C(=O)N1CCc2ccccc21	none
Cc1nn(CC(=O)NCc2ccc(-n3cccn3)cc2)c(C)c1[N+](=O)[O-]	SW480 rereplic 0.52µM
O=c1c2c(nc3c(-c4cccc(Br)c4)c[nH]n13)CCCC2	SW480 rereplic inconclusive
CCc1cccc(CC)c1NC(=S)N1CCn2cccc2C1c1ccncc1 (stereo not given)	none
COc1cccc(-c2csc(N3CCN(C(=S)Nc4ccc(Cl)cc4)CC3)n2)c1	KB-V1 MDR tox 23µM
CCSc1nnc(NC(=O)c2cc(C)nc3ccccc23)s1	none
CCOC(=O)c1sc2ccc(S(=O)(=O)N3CCCCC3)cc2c1N	KB-3-1 tox 23µM, KB-V1 MDR tox inconclusive, HT1080-NT tox inconclusive, HT1080 IDH1KD tx inconclusive, MCF10A rereplic inconclusive, SW480 rereplic 26µM
O=C(Nc1nc2ccccc2s1)c1cccc(S(=O)(=O)N2CCc3ccccc32)c1	KB-3-1 tox inconclusive, KB-V1 MDR tox inconclusive, HT1080-NT tox inconclusive
COc1ccc(-c2c[n+](CC(=O)OC3CC(C)CCC3C(C)C)c3n2CCC3)cc1 (stereo not given)	HT1080-NT tox 18.4µM, HT1080 IDH1KD tx 20.6µM, MCF10A rereplic 0.82µM
COc1ccccc1-c1noc(-c2ccccc2)n1	none
CC(C)CNc1nc(Oc2ccc(=O)n(C)n2)nc(N2CCOCC2)n1	none
CC(C)NCC(=O)NC12CC3CC(CC(C3)C1)C2	KB-V1 MDR tox 21µM
COc1ccc(OC)c(/C=N/NC(=S)NCCc2ccccc2)c1	none
COc1ccc(NC(=O)CN2C(=O)NC(C)(c3ccc(C)cc3)C2=O)cn1 (stereo not given)	KB-3-1 tox inconclusive
COc1ccc(N(CC(=O)NCc2cccc(OC)c2)S(=O)(=O)c2c(C)noc2C)cc1	KB-V1 MDR tox 13µM
Cc1ccccc1OCCCSc1nc2ccccc2[nH]1	KB-3-1 tox inconclusive, KB-V1 MDR tox 11.6µM, MCF10A rereplic inconclusive
